10 molecules from PubChem BioAssay (Tox21) can be followed below.

Values without a mark were called inactive. Inconclusive results are not listed. The source made the active and inactive calls. Unless noted, calls follow the shape of the dose curve; as a rule, active = well fitted curve in the direction sought with a large enough effect in the repeat runs; inconclusive = weak or mixed curves; inactive = no such curve, though single readings can be large; an effect the other way counts as inactive or inconclusive.

Assay [1] in a line: qHTS assay to identify small molecule agonists of the estrogen receptor alpha (ER-alpha) signaling pathway in the presence of an antagonist - cell viability counter screen (AID 1259386).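 Also: series mostly up to about 92 µM; cells exposed to compounds for 22 h at 37 °C before the viability read; nearly all actives have a fitted effect of over 30% in size.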 An outline of the steps:
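Steps: 5-day stripped-FBS culture; seed and incubate 24hr; add ICI-182,780 (10.0nM final); pin 15-point compound titration; incubate 22hr at 37C; add CellTiter-Fluor at 21hr; read fluorescence.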
On the technique in general: Quantitative high-throughput screening tests each substance at several concentrations.

The target in assay [2] is Progesterone receptor (Homo sapiens) (UniProt P06401). Description: qHTS assay to identify small molecule agonists of the progesterone receptor (PR) signaling pathway (AID 1346784; calls by dose curve; also: nearly all actives have a fitted effect of over 30% in size; also: potency is read from the fitted curve at half-maximal effect). Put shortly: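 Seed PR-UAS-bla HEK 293T cells (2% charcoal-stripped FBS), incubate 6 hr at 37C; add compounds in DMSO, 16 hr at 37C; add LiveBLAzer B/G substrate, 2 hr RT; read fluorescence intensity.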

The target is the same in assay [3]. Briefly: qHTS assay to identify small molecule antagonists of the progesterone receptor (PR) signaling pathway (AID 1346795; active = well fitted inhibition curve with a large enough effect in the signal ratio in the repeat runs, not every such curve was filed as active; the % refers to the signal ratio; also: potency is read from the fitted curve at half-maximal effect). An outline of the steps:
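Screening used a GripTite HEK293T line with PR-responsive UAS-beta-lactamase. Cells were challenged with compound in the presence of 1 nM R5020 final for 16 hr at 37C; B/G FRET substrate, 2 hr room temperature, fluorescence.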

A short description of assay [4]: qHTS assay to identify small molecule antagonists of the progesterone receptor (PR) signaling pathway - cell viability counter screen (AID 1346798). Also: nearly all actives have a fitted effect of over 50% in size. Also: potency is read from the fitted curve at half-maximal effect. An outline of the steps:
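Measures cytotoxicity in parallel with the PR antagonist reporter read: HEK293T PR-UAS-bla cells get compound and R5020 for 16 hr, and remaining viable cells are quantified by CellTiter-Glo luminescence.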

The nature of assay [5]: qHTS assay to identify small molecule agonists of the progesterone receptor (PR) signaling pathway - cell viability counter screen (AID 1346799; calls by dose curve; also: nearly all actives have a fitted effect of over 45% in size; also: potency is read from the fitted curve at half-maximal effect). Put shortly:
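Using the same plates as the PR reporter screen, HEK293T PR-UAS-bla cells received compounds for 16 hr at 37C and were then lysed with CellTiter-Glo; luminescence was read 30 min later at room temperature.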

Assay [6] can be described thus: qHTS assay to identify small molecule antagonists of the TGF-beta/Smad signaling pathway - cell viability counter screen (AID 1346824). Also: nearly all actives have a fitted effect of over 50% in size. Also: potency is read from the fitted curve at half-maximal effect. An outline of the steps:
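Cytotoxicity counter-screen run in the same wells as the beta-lactamase Smad reporter read: CellTiter-Glo luminescence after 30 min at room temperature. HEK 293T SBE-bla cells had 5 hr compound exposure at 37 C with TGF-beta1 (0.25 ng/mL stock).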

Assay [7] can be described thus: qHTS assay to identify small molecule agonists of the TGF-beta/Smad signaling pathway - cell viability counter screen (AID 1346829). Also: nearly all actives have a fitted effect of over 45% in size. Also: potency is read from the fitted curve at half-maximal effect. Put shortly: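 Here the cytotoxicity of library compounds is measured in SBE-bla HEK 293T cells treated for 5 hr, using CellTiter-Glo added to wells already read for the beta-lactamase reporter.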
Assay [8] in a line: qHTS assay to identify small molecule agonists of the TGF-beta/Smad signaling pathway (AID 1346859; active = well fitted activation curve with a large enough effect in the signal ratio in the repeat runs, not every such curve was filed as active; the % refers to the signal ratio; also: series mostly up to about 77 µM). Put shortly:
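Beta-lactamase reporter activity downstream of Smad binding elements was measured in stably transfected HEK 293T cells; compounds were incubated for 5 hr, substrate for 2 hr at room temperature.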

Assay [9] addresses Thyrotropin-releasing hormone receptor (Homo sapiens) (UniProt P34981). Description: qHTS assay to identify small molecule antagonists of the thyrotropin-releasing hormone receptor (TRHR) signaling pathway (AID 1346877; active = well fitted inhibition curve with a large enough effect in the repeat runs, not every such curve was filed as active; also: series mostly up to about 51 µM). An outline of the steps: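 Human TRHR in HEK293 cells; inhibition of the intracellular calcium rise triggered by 1 nM TRH was followed by fluorescence over 3 min. Compounds were run at 15 concentrations, three replicates each.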

Assay [10] has the same target. Description: qHTS assay to identify small molecule agonists of the thyrotropin-releasing hormone receptor (TRHR) signaling pathway (AID 1346891; calls by dose curve;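 also: HEK293 cells expressing TRHR with calcium dye readout; series mostly up to about 58 µM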). Put shortly: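 Overnight-plated (18 h, 37 °C, 5% CO2) TRHR-Hek293 cells; 2 h calcium dye at 37 °C; compound in DMSO; 3-min kinetic fluorescence read.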
Assay [11] in a line: Human pregnane X receptor (PXR) small molecule agonists, qHTS cell viability counter screen (AID 1346977). Also: nearly all actives have a fitted effect of over 50% in size. Also: potency is read from the fitted curve at half-maximal effect. Put shortly:
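After a 5hr pre-incubation, PXR-Luc HepG2 cells received compounds plus positive control in DMSO and were kept 24hr at 37C. Cell viability was quantified by fluorescence from CellTiter-Fluor added for the final hour.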

Assay [12] in a line: Caspase-3/7 induction in HepG2 cells by small molecules, qHTS assay (AID 1346978). Also: nearly all actives have a fitted effect of over 15% in size. Put shortly:
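Caspase-3/7 induction was measured by Caspase-Glo 3/7 luminescence (30 min, room temperature) after a 17 hr compound exposure of wild-type HepG2 cells seeded at 2,000 per well and pre-incubated 5 hr.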

A short description of assay [13]: Caspase-3/7 induction in CHO-K1 cells by small molecules, qHTS assay (AID 1346980). Also: nearly all actives have a fitted effect of over 15% in size. Put shortly:
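Luminescent Caspase-Glo 3/7 read (30min, room temperature) quantified apoptosis induction. Cells were wild-type CHO-K1, treated with compound for 17hr at 37 C and 5% CO2.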

Assay [14] deals with Nuclear receptor subfamily 1 group I member 2 (Homo sapiens) (UniProt O75469). Briefly: Human pregnane X receptor (PXR) small molecule agonists, qHTS assay (AID 1346982). Also: nearly all actives have a fitted effect of over 35% in size. Also: potency is read from the fitted curve at half-maximal effect. An outline of the steps: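 After plating in 5% charcoal-stripped FBS and a 5 hr rest, PXR-Luc HepG2 cells received compounds in DMSO. Following 24 hr at 37 C, ONE-Glo was added and light output read.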
The target is the same in assay [15]. Description: Human pregnane X receptor (PXR) activation by small molecules, qHTS assay (AID 1346985). Also: nearly all actives have a fitted effect of over 40% in size. An outline of the steps:
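DPX-2 cells (HepG2 co-transfected with a PXR response element and a CYP3A4-promoter luciferase construct) were seeded at 2,000 per well, rested 5 hr at 37C, then exposed to DMSO-dissolved compounds for 24 hr. Activation was read as luciferase luminescence.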

Assay [16] can be described thus: Caspase-3/7 induction in HepG2 cells by small molecules, qHTS cell viability counter screen (AID 1346981). Also: series mostly up to about 92 µM; nearly all actives have a fitted effect of over 30% in size. An outline of the steps:
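The parent HepG2 line is plated at 2,000 cells per well and rested 5 hr before compound pinning from DMSO stocks. Following a 16-hr treatment at 37 C, a fluorogenic live-cell substrate (CellTiter-Fluor) reports viability after 1 hr.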

Assay [17] has as its target Cytochrome P450 2D6 (Homo sapiens) (UniProt P10635). Description: Cytochrome P450 Family 2 Subfamily D Member 6 (CYP2D6) small molecule antagonists: luciferase reporter qHTS assay (AID 1671196). Also: nearly all actives have a fitted effect of over 50% in size. Also: potency is read from the fitted curve at half-maximal effect. Put shortly: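 Quantitative HTS of Tox21 chemicals against CYP2D6 using a luminescent proluciferin substrate. After NADPH addition, 1 h room-temperature reaction; luminescence recorded 20 min post detection reagent.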
A general note: In a reporter assay the amount or activity of a reporter protein is the signal.

The nature of assay [18]: Caspase-3/7 induction in CHO-K1 cells by small molecules, qHTS cell viability counter screen (AID 1346979). Also: nearly all actives have a fitted effect of over 35% in size. Also: potency is read from the fitted curve at half-maximal effect. Put shortly:
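Multiplexed with Caspase-Glo 3/7 in CHO-K1 cells, this counter screen added CellTiter-Fluor after 16hr of compound exposure and recorded fluorescence 1hr later.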

The target in assay [19] is Nuclear receptor subfamily 1 group I member 2 (Homo sapiens) (UniProt O75469). Briefly: CYP3A4 induction through human pregnane X receptor (PXR) by small molecules, qHTS assay (AID 1346984). Also: nearly all actives have a fitted effect of over 40% in size. An outline of the steps:
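Human PXR activation is tracked via CYP3A4 promoter-luciferase in DPX-2 (HepG2) cells. Compounds treat cells for 24hr at 37C, and luminescence is read after One-Glo.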

Nuclear receptor subfamily 1 group I member 2 (Homo sapiens), sequence (O75469 whole entry, looked up): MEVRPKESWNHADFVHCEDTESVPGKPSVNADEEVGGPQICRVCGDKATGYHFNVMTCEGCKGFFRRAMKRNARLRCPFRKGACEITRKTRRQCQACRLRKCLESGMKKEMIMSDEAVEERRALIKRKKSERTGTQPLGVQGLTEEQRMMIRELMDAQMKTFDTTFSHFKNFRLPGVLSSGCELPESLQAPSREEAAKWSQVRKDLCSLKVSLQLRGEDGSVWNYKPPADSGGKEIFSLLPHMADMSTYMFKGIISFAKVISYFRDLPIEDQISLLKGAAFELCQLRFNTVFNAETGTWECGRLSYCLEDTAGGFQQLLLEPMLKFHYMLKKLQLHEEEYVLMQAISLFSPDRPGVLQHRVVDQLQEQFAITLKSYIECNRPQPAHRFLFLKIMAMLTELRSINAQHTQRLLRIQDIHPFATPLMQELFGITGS
Thyrotropin-releasing hormone receptor (Homo sapiens), sequence (P34981 whole entry, looked up): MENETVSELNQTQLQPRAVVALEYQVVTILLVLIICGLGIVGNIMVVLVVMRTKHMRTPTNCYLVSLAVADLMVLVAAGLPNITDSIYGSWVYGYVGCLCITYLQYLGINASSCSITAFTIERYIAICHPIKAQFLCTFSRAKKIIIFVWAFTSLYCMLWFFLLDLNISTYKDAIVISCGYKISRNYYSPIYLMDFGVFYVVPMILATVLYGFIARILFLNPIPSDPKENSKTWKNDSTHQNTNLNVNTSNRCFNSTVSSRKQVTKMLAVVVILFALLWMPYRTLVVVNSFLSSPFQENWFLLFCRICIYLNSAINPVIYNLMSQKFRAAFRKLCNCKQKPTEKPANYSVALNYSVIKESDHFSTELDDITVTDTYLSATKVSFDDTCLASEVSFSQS
Progesterone receptor (Homo sapiens), sequence (P06401 whole entry, looked up): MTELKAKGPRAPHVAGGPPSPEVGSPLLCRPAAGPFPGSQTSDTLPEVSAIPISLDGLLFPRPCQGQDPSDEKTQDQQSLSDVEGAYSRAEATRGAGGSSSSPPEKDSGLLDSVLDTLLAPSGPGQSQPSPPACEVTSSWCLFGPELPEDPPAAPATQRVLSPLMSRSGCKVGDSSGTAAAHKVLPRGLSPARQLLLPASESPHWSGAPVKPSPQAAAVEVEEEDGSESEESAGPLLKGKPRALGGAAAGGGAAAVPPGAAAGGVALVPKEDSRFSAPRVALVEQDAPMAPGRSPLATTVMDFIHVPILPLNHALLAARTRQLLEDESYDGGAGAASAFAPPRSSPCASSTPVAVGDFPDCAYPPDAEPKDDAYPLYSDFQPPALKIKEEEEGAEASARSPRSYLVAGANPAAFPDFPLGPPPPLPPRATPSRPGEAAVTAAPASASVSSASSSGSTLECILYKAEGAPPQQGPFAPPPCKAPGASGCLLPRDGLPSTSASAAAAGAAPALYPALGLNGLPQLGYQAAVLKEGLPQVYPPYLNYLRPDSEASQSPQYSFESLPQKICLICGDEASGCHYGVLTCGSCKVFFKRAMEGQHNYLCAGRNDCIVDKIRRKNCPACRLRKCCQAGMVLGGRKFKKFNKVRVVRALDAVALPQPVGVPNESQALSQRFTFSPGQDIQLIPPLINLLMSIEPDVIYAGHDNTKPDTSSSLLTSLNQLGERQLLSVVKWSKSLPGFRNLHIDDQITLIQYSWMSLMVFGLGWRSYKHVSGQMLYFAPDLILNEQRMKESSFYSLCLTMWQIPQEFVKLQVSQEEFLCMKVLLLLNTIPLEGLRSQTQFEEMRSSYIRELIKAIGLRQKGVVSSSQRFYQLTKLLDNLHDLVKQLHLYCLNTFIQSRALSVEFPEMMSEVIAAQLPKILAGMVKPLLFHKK
Cytochrome P450 2D6 (Homo sapiens), sequence (P10635 whole entry, looked up): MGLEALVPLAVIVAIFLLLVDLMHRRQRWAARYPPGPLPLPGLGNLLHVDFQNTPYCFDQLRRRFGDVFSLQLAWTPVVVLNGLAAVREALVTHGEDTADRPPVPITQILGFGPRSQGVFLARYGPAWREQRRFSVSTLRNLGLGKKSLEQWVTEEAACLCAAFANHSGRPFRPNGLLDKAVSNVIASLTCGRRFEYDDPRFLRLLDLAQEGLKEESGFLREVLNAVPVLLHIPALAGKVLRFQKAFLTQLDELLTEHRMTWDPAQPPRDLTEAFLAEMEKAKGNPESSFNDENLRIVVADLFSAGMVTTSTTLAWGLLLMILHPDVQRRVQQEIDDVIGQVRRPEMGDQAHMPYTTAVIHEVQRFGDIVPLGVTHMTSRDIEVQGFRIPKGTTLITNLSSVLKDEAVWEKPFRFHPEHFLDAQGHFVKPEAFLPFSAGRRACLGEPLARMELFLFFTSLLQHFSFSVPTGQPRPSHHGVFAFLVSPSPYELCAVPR

On to `COc1cc(N)c(Cl)cc1C(=O)NC1CCN(CCCOc2ccc(F)cc2)CC1OC` (stereo unspecified), for which the Potency entry in assay [1], in assay [2], in [4], in assay [5], in assay [6] and in assay [7] was “inactive” each time. For the same molecule, the Potency entry in assay [8], in assay [10], in [12], in assay [13], in assay [14] and in assay [15] was “inactive” each time. Further, the Potency in assay [3] and in assay [11] was 29.8 µM (active) each time. For the same molecule, the result in assay [9] was inactive.

With `CCC1CO1` (stereo unspecified), the Potency entry in assay [1], in [2], in [3], in assay [4], in [5] and in assay [6] was “inactive” throughout. In addition, the Potency entry in assay [7], in assay [8], in assay [11], in [12], in assay [13] and in assay [16] was “inactive” in each case. In assay [17], the Potency entry was “inactive”.

For `Cc1cc(C)c(N)cc1C`, the Potency entry in assay [1], in assay [2], in assay [3], in [4], in [5] and in [6] was “inactive” each time. Moreover, the Potency result in [7], in assay [8], in [11], in assay [12], in assay [18] and in assay [13] was “inactive” each time. In addition, in assay [16], the Potency entry was “inactive”.

In the case of `O=C1c2ccccc2C(=O)C1c1nc2ccccc2c(Br)c1O`, the Potency result in [1], in assay [2], in [3], in assay [4], in [5] and in assay [6] was “inactive” throughout. Moreover, the Potency result in [7], in assay [10], in assay [11], in [12], in assay [13] and in assay [17] was “inactive” each time. Further, the molecule was classed as inactive in assay [9].

For the molecule `Cc1cscn1`, the Potency entry in assay [1], in assay [2], in [3], in [4], in assay [5] and in assay [6] was “inactive” each time. The Potency entry in assay [7], in [8], in assay [11], in assay [12], in assay [18] and in [13] was “inactive” in each case. Also, the Potency result in assay [16], in assay [14] and in assay [17] was “inactive” in each case.

As for `C(=C\c1ccccc1)/c1ccccc1`, the Potency result in assay [1], in [2], in [3], in assay [4], in assay [5] and in assay [6] was “inactive” each time. For the same molecule, the Potency result in assay [7], in assay [8], in [10], in [11], in [12] and in [16] was “inactive” each time. Also, in assay [14], the Potency entry was “inactive”. For the same molecule, in [9], the molecule was classed as inactive.

Turning to `CCOC(C)=O`, the Potency entry in assay [1], in assay [2], in assay [3], in assay [4], in assay [5] and in assay [6] was “inactive” throughout. Also, the Potency entry in assay [7], in [10], in assay [11], in assay [12], in [19] and in [15] was “inactive” in each case. In addition, in assay [17], the Potency entry is “inactive”. Also, the molecule was called inactive in assay [9].

With `O=c1cc(-c2ccccc2)oc2ccc3ccccc3c12`, the Potency result in assay [1], in assay [2], in assay [3], in assay [10], in [11] and in assay [12] was “inactive” each time. For the same molecule, in assay [13], the Potency result is “inactive”. In addition, the Potency in assay [4] is 21.7 µM (active); in assay [5], 19.3 µM (active); in assay [6], 13.8 µM (active); in assay [7], 13.8 µM (active); in assay [18] it was 54.5 µM (active); in assay [17], 5.64 µM (active). In [9], the molecule was classed as inactive.

Take `CC1(C)O[C@@H]2C[C@H]3[C@@H]4C[C@H](F)C5=CC(=O)C=C[C@]5(C)[C@H]4[C@@H](O)C[C@]3(C)[C@]2(C(=O)CO)O1`: the Potency entry in [1], in assay [3], in assay [4], in [5], in assay [6] and in [7] was “inactive” in each case. Moreover, the Potency result in assay [11], in [12], in assay [18], in assay [13], in assay [16] and in assay [19] was “inactive” each time. Also, the Potency entry in assay [15] was “inactive”. Besides, in assay [2], the Potency is 0.0119 µM (active).

As to `Cc1cc(C)cc(N)c1`, the Potency result in assay [1], in assay [2], in [3], in assay [4], in assay [5] and in assay [6] was “inactive” throughout. The Potency entry in assay [7], in [10], in assay [11], in assay [12], in [18] and in assay [13] was “inactive” each time. For the same molecule, the Potency entry in assay [16] was “inactive”. Further, the call in [9] was inactive. For the same molecule, the Potency is 61.9 µM (active) in assay [14] and 5.09 µM (active) in assay [17].
